Experimental findings from PubChem BioAssay AID2013 (Sanford-Burnham Center for Chemical Genomics, 2009) are described below.

Where “and” joins values, the source holds several entries; their conditions need not be identical. Equal entries are not always repeated. Hit rate of the full screen: of about 290,000 compounds, about 370 (0.13%) were called active.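 The calls were made as follows: active = spots per cell inhibited over 60%, with over 100 cells counted and total cytoplasm intensity under 500,000; inconclusive = wells with under 100 cells, flagged as likely toxic; inactive = the rest.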 The entries come from a sample that favours actives as a whole. Potency and affinity values are given separately.

As usually defined, the inhibition is the drop in the measured response relative to a control, in per cent.

The target in this assay is G-protein coupled receptor 55 (Homo sapiens) (UniProt Q9Y2T6). As to the kind of experiment: GPR55 antagonists blocking LPI-driven arrestin recruitment, primary screen, imaging, U2OS, beta-arrestin-GFP, LPI agonist (AID 2013).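 Also: U2OS cells stably carrying GPR55 and arrestin-GFP stimulated by 5 µM LPI near EC80; imaged beta-arrestin-GFP aggregate spots per cell after agonist stimulation; plate controls were LPI-stimulated DMSO wells for no effect and DMSO wells without LPI for full effect.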 The note with it: U2OS GPR55 beta-arrestin-GFP translocation imaging, LPI antagonism; at 10 µM; stronger effect = higher value. A general note: Arrestin recruitment assays detect the binding of arrestin to an activated receptor.
G-protein coupled receptor 55 (Homo sapiens), sequence (Q9Y2T6 whole entry, looked up): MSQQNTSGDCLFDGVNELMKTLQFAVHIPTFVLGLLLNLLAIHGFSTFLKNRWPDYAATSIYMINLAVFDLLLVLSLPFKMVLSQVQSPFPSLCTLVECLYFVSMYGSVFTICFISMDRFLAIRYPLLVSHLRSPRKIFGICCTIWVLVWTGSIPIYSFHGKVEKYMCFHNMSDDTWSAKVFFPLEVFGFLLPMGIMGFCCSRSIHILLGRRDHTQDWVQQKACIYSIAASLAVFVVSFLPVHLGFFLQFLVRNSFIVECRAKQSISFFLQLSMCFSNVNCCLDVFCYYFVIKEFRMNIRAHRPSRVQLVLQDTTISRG
With `Cc1cc(C(=O)NCC23CC4CC(CC(C4)C2)C3)c(C)o1`, the inhibition is 72.6% (active).

Regarding `COc1ccc(C(=O)NC(C)Cc2cnccn2)cc1OC1CCN(C(C)C)CC1` (centres undefined), the inhibition is 18.7% (inactive).

For `Cc1ccc(OCc2ccc(C#N)cc2)c(C(=O)c2cc(C#N)c(=O)n(C3CC3)c2)c1`, the inhibition was -4.5% (inactive).

Take `Cc1ccc(/C=N/Nc2nc(C)cc(C)n2)cc1`: the inhibition was 0.6% (inactive).

On to `Cc1ccc(NC(=O)c2cc(S(=O)(=O)N3CCc4ccccc43)cn2C)cc1`, for which the inhibition is 6.1% (inactive).

With `Cc1nnc(-c2cccc(Br)c2)c2cn(-c3ccccc3Cl)nc12`, the inhibition is 7.4% (inactive).

As to `COc1ccc(C(CCNCc2ccc(N(C)C)cc2)c2ccccc2)cc1` (centres undefined), the inhibition is 33.8% (inactive).

For the compound `OCCNc1cnc2ccccc2n1`, the inhibition was 12.6% (inactive).

As to `COc1cc2ncc(C(=O)c3ccccc3)c(N3CCN(Cc4ccccc4)CC3)c2cc1OC`, the inhibition was 3.4% (inactive).

`COc1ccccc1N1CCN(C2=Nc3cccc4cccc2c34)CC1`: the inhibition was 95.5% (active).

In the case of `COc1ccc(-c2nn(-c3ccccc3)cc2/C=C2/SC(=S)N(Cc3ccco3)C2=O)c(C)c1`, the inhibition was 13.6% (inactive).

As to `Cc1c(N/C(=N/S(=O)(=O)c2ccc(Cl)cc2)c2ccccc2)c(=O)n(-c2ccccc2)n1C`, the inhibition was -4.8% (inactive).

Take `Cc1oc(-c2cccc(Cl)c2)nc1CS(=O)(=O)CC(=O)NCCN1CCOCC1`: the inhibition was -0.5% (inactive).

Consider `COc1ccc2[nH]cc(C(O)CN3CCC(C(N)=O)CC3)c2c1` (centres undefined), for which the inhibition was 28.7% (inactive).

For the compound `O=C(Nc1ccc(-n2cnnn2)cc1)C(c1ccccc1)c1ccccc1`, the inhibition was 6.3% (inactive).

Consider `Cc1[nH]c2ccccc2c1C(=O)CSc1nc2ccccc2c(=O)n1CCCN1CCOCC1`, for which the inhibition was -7.3% (inactive).

As to `CC1CN(C(=O)COC(=O)c2ccc(O)cc2)CC(C)O1` (centres undefined), the inhibition was 6.6% (inactive).

`CC(NC(=O)CCc1nnc(CCCc2ccccc2)o1)c1ccccc1` (centres undefined): the inhibition is -2.7% (inactive).

As for `Cc1cccc(OCC(=O)N2CCOCC2)c1`, the inhibition was 15.3% (inactive).

Regarding `N=c1c2c(ncn1Cc1ccco1)Oc1ccc3ccccc3c1C2c1ccccc1` (centres undefined), the inhibition was 17.8% (inactive).

Take `Cc1ccc(C(=O)NC2CC(C)(C)NC(C)(C)C2)cc1Cl`: the inhibition was -5.9% (inactive).

Take `COc1ccc(C(CCNCc2ccc(F)cc2)c2ccc(F)cc2)cc1` (centres undefined): the inhibition was 45.1% (inactive).

Regarding `O=C1CC(N2CCN(c3ccccn3)CC2)C(=O)N1c1ccc(Cl)cc1` (centres undefined), the inhibition was -0.1% (inactive).

For `O=C(NC(=S)Nc1ccc(Cl)c(C(=O)O)c1)c1cccc(COc2ccccc2)c1`, the inhibition is 3.5% (inactive).

As to `CC(C(=O)Nc1ccc(S(=O)(=O)N2CCOCC2)cc1)N(c1ccccc1)S(C)(=O)=O` (centres undefined), the inhibition was 2.6% (inactive).

As for `COC(=O)COc1ccc(S(=O)(=O)NCc2ccco2)cc1`, the inhibition is 10.1% (inactive).

For `O=c1[nH]ncn1-c1ccccc1`, the inhibition was 0.1% (inactive).

Consider `CCCC(=O)Nc1nc(C)c(C(C)=O)s1`, for which the inhibition is -16% (inactive).

For `CCC(=O)N1CCc2cc(Br)cc(S(=O)(=O)NCCN3CCCCC3CC)c21` (centres undefined), the inhibition is 5.4% (inactive).

As to `O=C1c2ccccc2C(=O)C2OC12` (centres undefined), the inhibition was 12.7% (inactive).

In the case of `COc1ccc(C(=O)NCC(=O)N2CCC3(CC2)NCCc2[nH]cnc23)cc1`, the inhibition was -11.2% (inactive).

For the compound `Cn1cccc1/C=N/N1CCN(Cc2ccccc2Cl)CC1`, the inhibition was -2.2% (inactive).

With `COc1cc(C2c3c(oc4ccc(C)cc4c3=O)C(=O)N2c2cc(C)ccn2)cc(OC)c1OC` (centres undefined), the inhibition was 17.6% (inactive).

On to `CCOC(=O)c1c(N)sc(-c2ccccc2)c1C`, for which the inhibition is -6.5% (inactive).

On to `COc1cc(/C=C2/C(=O)NN(c3ccc(C)c(Cl)c3)C2=O)cc([N+](=O)[O-])c1O`, for which the inhibition is 2.2% (inactive).

`Cc1ccccc1CC(=O)N1CCN(C(=O)C2CCCO2)CC1` (centres undefined): the inhibition is 10.1% (inactive).

Turning to `Cc1cccc(NC(=O)C2CC(O)CN2C(=O)Oc2ccccc2)c1` (centres undefined), the inhibition is 2.6% (inactive).

On to `CC1(c2ccccc2)CC(C)(C)N(C(=O)c2cc([N+](=O)[O-])cc([N+](=O)[O-])c2)c2ccccc21` (centres undefined), for which the inhibition was 64.4% (active).

With `CC[C@H](C)[C@@H](NC(=O)O[C@@H]1C(=O)c2cc(Br)ccc2O[C@H]1c1ccc2c(c1)OCO2)C(=O)OC`, the inhibition is -3.7% (inactive).

For the compound `CCCc1nc2c(=O)n(C)c(=O)nc-2n(C)n1`, the inhibition is -5.2% (inactive).

For `COc1ccc(NC(=O)CN2CCN(C3c4ccccc4-c4ccccc43)CC2)cc1`, the inhibition is 9.6% (inactive).

Regarding `COc1ccc(Cc2nnc(-c3ccccc3)o2)cc1`, the inhibition is -5.3% (inactive).

As to `CN(C(=O)C1CCC1C(=O)O)c1nc(-c2ccc(Cl)s2)cs1` (centres undefined), the inhibition is 11.8% (inactive).

For `CCOc1ccc(NC(=O)CN(C)S(=O)(=O)c2ccc3c(c2)CCC(=O)N3)cc1`, the inhibition is -0.4% (inactive).

Take `CCOc1ccccc1CNC(=O)CCCn1ncn2c(cc3occc32)c1=O`: the inhibition is -7.1% (inactive).

For `COC(=O)c1ccccc1NC(=S)NC(=O)c1ccc2c(c1)OCO2`, the inhibition is 7.9% (inactive).

Take `Cc1nnc(-c2cccc(Br)c2)c2cn(-c3cccc(Br)c3)nc12`: the inhibition was 1.6% (inactive).

Turning to `CCOC(=O)CSc1nnc(Cn2nnc(-c3ccccc3)n2)n1CC`, the inhibition was 16% (inactive).

In the case of `COC(=O)C1C(C(=O)OC)C1(c1ccccc1)c1ccccc1` (centres undefined), the inhibition was 5.7% (inactive).

For the compound `CCOc1ccccc1C1c2[nH]c3ccccc3c2C[C@H]2C(=O)N(C3CCN(Cc4ccccc4)CC3)CC(=O)N12` (some centres undefined), the inhibition is -0.7% (inactive).

For the compound `N#C/C(=C\c1ccc(N2CCOCC2)o1)C(=O)N1CCOCC1`, the inhibition is 100% (active).

With `CCOC(=O)c1c(NC(=O)C2=C(C)NC(=S)NC2c2ccccc2C(F)(F)F)sc(C)c1C` (centres undefined), the inhibition is 5.6% (inactive).

For `CCn1cnc2sc(C(=O)Oc3cccc(C)c3)c(C)c2c1=O`, the inhibition was -14% (inactive).

Regarding `CCOCCOC(=O)C1=C(C)NC(=O)NC1c1cc2c(cc1Br)OCO2` (centres undefined), the inhibition was 5.8% (inactive).

For the compound `COc1ccc(OC)c(CNc2c(C=O)c(=O)[nH]c3ccccc23)c1`, the inhibition is 1.2% (inactive).

Regarding `COc1cc2nc(SCC(N)=O)n(CCC3=CCCCC3)c(=O)c2cc1OC`, the inhibition was -6.5% (inactive).

Regarding `O=C(O)c1cc2c(cc1NC(=O)c1ccccc1OC(F)F)OCCCO2`, the inhibition was -0.6% (inactive).

With `Cc1nc(N2CCN(C(=O)c3cccs3)CC2)c2c3c(sc2n1)CCCC3`, the inhibition was 36.3% (inactive).

Take `Cc1ccc(SCC(=O)Nc2cccc(-c3nnc(-c4ccco4)o3)c2)cc1`: the inhibition was 23.1% (inactive).

On to `CSc1ncc(Cl)c(C(=O)Nc2ccc(S(=O)(=O)N3CCOCC3)cc2)n1`, for which the inhibition is 29.9% (inactive).

Turning to `CC(=O)N1CCN(c2ccc(NC(=O)c3ccc(F)cc3)cc2)CC1`, the inhibition is 4.7% (inactive).

With `CCCCn1c(CCC(=O)O)nc2c1c(=O)[nH]c(=O)n2CCC`, the inhibition was -0.5% (inactive).

On to `CC(=O)/C=C1\N(C)c2ccc(C)cc2C1(C)C`, for which the inhibition was 9.7% (inactive).

Take `NC(=O)CSc1n[nH]c(-c2ccco2)n1`: the inhibition is 8.2% (inactive).

As for `O=C(O)CN1C(=O)/C(=C/c2ccc(SCc3ccccc3)o2)SC1=S`, the inhibition is 4.7% (inactive).

For `C/C=C(\C)C(=O)N1CC2(CC(c3cccc(NC(=O)COc4ccc(Cl)cc4)c3)=NO2)C[C@@H]1C(N)=O` (some centres undefined), the inhibition was -0.1% (inactive).

As to `O=S(=O)(CCC1CCCCN1)c1ccccc1` (centres undefined), the inhibition is 0.5% (inactive).

For the compound `CCn1c(SCc2nc3cc(OC)c(OC)cc3c(=O)[nH]2)nnc1-c1ccncc1`, the inhibition is -12.8% (inactive).

Consider `COCc1nnc(NC(=O)C2CC(=O)N(C3CCCC3)C2)s1` (centres undefined), for which the inhibition is 8.2% (inactive).

As to `CC(=O)Nc1ccc(NC(=O)c2ccc(C)c(S(=O)(=O)Nc3cccc(C)c3)c2)cc1`, the inhibition was -3.1% (inactive).

On to `CCN(CC)CCNC(=O)c1cc2c(s1)-c1ccccc1SC2`, for which the inhibition is 15.9% (inactive).

Consider `NS(=O)(=O)c1ccc(Oc2ccc(S(N)(=O)=O)cc2)cc1`, for which the inhibition was -4.4% (inactive).

For the compound `CN(/C(=N/S(=O)(=O)c1ccccc1)c1ccccc1)S(=O)(=O)c1ccccc1`, the inhibition was 5.7% (inactive).

Take `CCOC(=O)N1CCN(C(=O)CS(=O)Cc2nc(-c3cccc(C)c3)oc2C)CC1` (centres undefined): the inhibition was -4.3% (inactive).

Take `Cc1ccc(C(=O)Nc2ccccc2N2CCCCC2)cc1`: the inhibition was 0.4% (inactive).

As for `CN(Cc1ccccc1)C(=O)CCC1CCN(C(=O)CC2=CCCCC2)CC1`, the inhibition was 0.7% (inactive).

Consider `COc1ccc(C2C(C#N)=C(N)Oc3c2c(-c2ccccc2)nn3-c2ccccc2)c(OC)c1OC` (centres undefined), for which the inhibition was 79.5% (inactive).

In the case of `CS(=O)(=O)CCC(C(=O)OCC(=O)c1ccc(Cl)cc1)N1C(=O)c2ccccc2C1=O` (centres undefined), the inhibition was -0.1% (inactive).

As to `c1ccc(-c2nc(N3CCN(c4ccccc4)CC3)nc(-n3ccnc3)n2)cc1`, the inhibition is 24.6% (inactive).

With `Cc1ccc(NC(=O)Nc2cnccn2)c(C)c1`, the inhibition is 1.4% (inactive).

Turning to `CN(C)/C=N/c1[nH]ncc1C#N`, the inhibition was -2% (inactive).

With `CC(NC(=O)CN1CCCC1)C12CC3CC(CC(C3)C1)C2` (centres undefined), the inhibition is -3.7% (inactive).

As to `CN1CCN(c2nc(C(N)=O)cc(-c3ccccc3)n2)CC1`, the inhibition was -5.1% (inactive).

With `Cc1ccc(C)c(NC(=O)NNC(=O)CCc2ccccc2)c1`, the inhibition is 11% (inactive).

Regarding `CCCn1cc(S(=O)(=O)c2ccccc2)c(=O)c2cc(F)c(N3CCN(C)CC3)cc21`, the inhibition was 7.5% (inactive).

For `COc1cc(C2C(C#N)=C(N)Oc3c2c(-c2ccccc2)nn3-c2ccccc2)cc(OC)c1OC` (centres undefined), the inhibition is -13.1% (inactive).

Regarding `CC(/C=C\c1cccnc1)=C/C(=O)O`, the inhibition was 13.6% (inactive) and 11.7% (inactive).

Consider `CCCn1c(SCc2nc3sc(C)c(C)c3c(=O)[nH]2)nc2ccccc2c1=O`, for which the inhibition was 8.6% (inactive).

Turning to `Cc1cc(C)nc(SC2CC(=O)N(c3ccc(Cl)cc3)C2=O)n1` (centres undefined), the inhibition is 20.8% (inactive).
